Substitutions are numbered along the chain they refer to. Over roughly 5,800 sequences, “enrichment r” has its median near 0.54; the highest 2% begin near 16. The sample as a whole holds a higher share of the highest values than the screen did.
B1: chr5:40972473:40972581:+|CDS|ENSG00000112936|unk|FALSE|unique (ssRNA)
RNA: GGGAGUUCUACAGUCCGACGAUCAAAACCUUUCUACACAGUUGGUGAGAAGGUGACUGUUUCCUGUUCAGGUGGCAUGUCCUUAGAAGGUCCUUCAGCAUUUCUCUGUGGCUCCAGCCUUAAGUGGAGUCCUGAGAUGAAGAACAACAGAGGAUUGAGCAUCA
B2: ENSG00000096070:stop:overlap|stop_codon|ENSG00000096070|stop_codon|NA|stop_codon (ssRNA)
RNA: GGGAGUUCUACAGUCCGACGAUCAGAAGGAUCCUGCACACAUCUUCGCAGAACCAGUCAACUUGAGUGAGGUUUUAUAUGUUUAGGUUCCAGAUUACCUGGAAUUCAUAUCCAAGCCAAUGGAUUUUUCUACUAUGAGGCGGACAACAGAGGAUUGAGCAUCA
B3: chr15:67202635:67202736:-|3pUTR|ENSG00000103591|msi1|total|mutant (ssRNA)
RNA: GGGAGUUCUACAGUCCGACGAUCUGCCAAAAUUGCCCUUAUCAUGUUGGCUGCCUGACUUGUUUACCGGGUCCCCUUAAUUUCCGUUUUCCGCCGGAGGUUAAGGAGAAAUCUUUUUUUUCCUCAGUAUAUUGUAAGAGAGUGCAACAGAGGAUUGAGCAUCA
B4: chr3:46835109:46836203:-|three_prime_utr|ENSG00000160808|control|control|control (ssRNA)
RNA: GGGAGUUCUACAGUCCGACGAUCUGAAGGCACAAGCUGUUCCAGUAUAAUAAAGAAAAUAAUUAAAUUAAGAAAAGUUAUACUAGAAAUAAGAUAUAGGUAUGAUUAUUAUUAAUCAUUAGUUUGUAGUAUUACUUUGUUCUACAACAGAGGAUUGAGCAUCA
B5: ENSG00000070961:be:win_4051|3pUTR|ENSG00000070961|bound_else_gene|NA|bound_elsewhere_windowed (ssRNA)
RNA: GGGAGUUCUACAGUCCGACGAUCAUUUCUGCUGUUGGCUGUUAAUAAUUUGGAUUAUUUAUGUUUAUAAAUGAUACAGAUCUGUUUACAAGGUUUGUAGAUACUUUUUUUGUUCCUGUUCAUAGAUGGGAAGCUUCCUUAUAACAACAGAGGAUUGAGCAUCA
B6: chr16:3436009:3436110:-|3pUTR|ENSG00000167981|unk|FALSE|unique (ssRNA)
RNA: GGGAGUUCUACAGUCCGACGAUCAUUAAAAUGAAGGCUCUUGCUAAAGUUAUUUUAAUUUUGUUUACGUAGUUUCUGACUUUUAGAAGGAGGAGAAUUUAUUUAUAUUUUGCCAGUUCUGCAGACAUAUCUAGGAAAGUAAAUCAACAGAGGAUUGAGCAUCA
B7: chr3:100749155:100750494:-|three_prime_utr|ENSG00000154175|control|control|control (ssRNA)
RNA: GGGAGUUCUACAGUCCGACGAUCUGCCGCAUUCAUUUAAAGCUAUUUUGUUUACUAUGUAUAAAAGUCUACAAUCUAAUUAAUAGCAAUACUAGAUGUUUAUUAUUAGAAAAGAUUGCUGAGAGUAUUUAUCAGGUUUUACAACAACAGAGGAUUGAGCAUCA
B8: chr16:3436009:3436110:-|3pUTR|ENSG00000167981|unk|total|mutant (ssRNA)
RNA: B6 RNA with U69C, A70C, U83C, A84C, U131C, A132C
B9: chr13:42886387:42888493:-|three_prime_utr|ENSG00000133106|control|control|control (ssRNA)
RNA: GGGAGUUCUACAGUCCGACGAUCCAUAUUUAAUCUCUACUGCCAGGGAAAUGCUACAUUAUUUUUCUAAUUGGAAGUAUAAUUAGAGUGAUGUUGGUAGGGUAGAAAAAGAGGGAGUCACUUGAUGCUUUCAGGUUAAUCAGACAACAGAGGAUUGAGCAUCA
B10: chr15:67202635:67202736:-|3pUTR|ENSG00000103591|msi1|FALSE|unique (ssRNA)
RNA: B3 RNA with C66U, C67A, C83U, C84A, C90U, C91A, C93U, C94A
B11: chr6:1612588:1612689:+|3pUTR|ENSG00000054598|msi1|FALSE|unique (ssRNA)
RNA: GGGAGUUCUACAGUCCGACGAUCUUUAUUCAUGGACUUGUUUUAAAAUGUAAAUUGCAACAUAGUAAUUUAUUUUUAAUUUGUAGUUGGAUGUCGUGGACCAAACGCCAGAAAGUGUUCCCAAAACCUGACGUUAAAUUGCCUCAACAGAGGAUUGAGCAUCA
B12: chr1:183143318:183143419:+|3pUTR|ENSG00000135862|msi1|FALSE|unique (ssRNA)
RNA: GGGAGUUCUACAGUCCGACGAUCACAUCCUGUGCCAAAGGUAUUGGUCAUUUAGAAUGUCGGUAGCCAUCCAUCAGUGCUUUUAGUUAUUAUGAGUGUAGGACACUGAGCCAUCCGUGGGUCAGGAUGCAAUUAUUUAUAAAACAACAGAGGAUUGAGCAUCA
B13: chr1:16124349:16124452:-|3pUTR|ENSG00000142627|msi1|FALSE|unique (ssRNA)
RNA: GGGAGUUCUACAGUCCGACGAUCUUUGUUUUGUUGGACAUUUUUUUCGAAUCUUAAUUUAUUAUUUUUUUUAUAUUUAUUGUUAGAAAAUGACUUAUUUCUGCUCUGGAAUAAAGUUGCAGAUGAUUCAAACCGAUCUUGGCUCAACAGAGGAUUGAGCAUCA
B14: chr1:183143318:183143419:+|3pUTR|ENSG00000135862|msi1|total|mutant (ssRNA)
RNA: B12 RNA with U52C, A53C, U63C, A64C, U83C, A84C, U98C, A99C

Each binder was assayed against MSI1 full-length (mouse, UniProt Q61474 1-362) (assay: nsRBNS (natural sequence RNA bind-n-seq); RBNS binding buffer (assumed for nsRBNS): 25 mM Tris pH 7.5, 150 mM KCl, 3 mM MgCl2, 0.01% Triton X-100, 500 ug/ml BSA, 20 U/ml SUPERase-In, 4 C; UNK is unkempt and MSI1 is Musashi-1; names of the RNAs are library labels; protein concentration not given here; high values mean tight binding).
Sequence of MSI1 full-length (Q61474 whole entry): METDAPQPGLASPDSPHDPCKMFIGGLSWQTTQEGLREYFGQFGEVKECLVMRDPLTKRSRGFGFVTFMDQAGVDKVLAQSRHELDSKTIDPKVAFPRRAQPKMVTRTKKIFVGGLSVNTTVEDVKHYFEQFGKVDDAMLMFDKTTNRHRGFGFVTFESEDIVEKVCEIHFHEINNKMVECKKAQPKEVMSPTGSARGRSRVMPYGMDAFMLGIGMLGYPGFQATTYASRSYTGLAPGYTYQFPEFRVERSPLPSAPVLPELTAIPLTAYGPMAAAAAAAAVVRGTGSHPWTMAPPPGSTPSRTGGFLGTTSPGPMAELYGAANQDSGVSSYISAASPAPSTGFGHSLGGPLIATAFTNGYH
In the case of B1, the binding signal is reported as 0.339 enrichment R.
For B2, the binding signal was 0.383 enrichment R.
Work on B3 yielded a binding signal of 0.438 enrichment R.
In the case of B4, the binding signal is reported as 24.8 enrichment R.
B5 was tested, and the binding signal was 1.02 enrichment R.
Work on B6 yielded a binding signal of 19.1 enrichment R.
With B7 the binding signal was 4.63 enrichment R.
B8 showed a binding signal of 0.68 enrichment R.
Binder B9 has a binding signal of 0.46 enrichment R.
With B10 the binding signal was 32.9 enrichment R.
With B11 the binding signal was 0.311 enrichment R.
B12 gave a binding signal of 34.2 enrichment R.
With B13 the binding signal was 4.58 enrichment R.
B14 gave a binding signal of 0.319 enrichment R.

Source: publication PMC12136788
